Measured values as given in PubChem BioAssay (NCI).
Values joined by “and” are separate entries in the source; they are usually repeats but may differ in a detail not shown here. Identical values can stand only once. This is part of a sample that, as a whole, favours compounds with a hit. Of some 79,000 tested, about 15% had one in any assay. Active and inactive are the calls of the source. Cut-off read from the data, not from the text of the source: active = growth inhibition above about 70%; inactive = the rest.

Key:
[1] = NCI Yeast Anticancer Drug Screen. Data for the rad50 strain (AID 155);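 note: 0% = growth of vehicle-only cultures of the same strain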; details: S. cerevisiae rad50 strain growth inhibition, active compounds read high; at 50.0 µM unless noted
How it was run: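 Inhibition values express reduced yeast growth in compound-treated cultures relative to vehicle-treated controls.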

[2] = NCI Yeast Anticancer Drug Screen. Data for the mec2-1 strain (AID 157); details: S. cerevisiae mec2-1 strain, active compounds read high; at 50.0 µM unless noted
How it was run: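 Cells of the genetically defined mec2-1 yeast strain are incubated with test compound. Inhibition of growth is calculated against vehicle-treated controls.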

[3] = NCI Yeast Anticancer Drug Screen. Data for the sgs1 mgt1 strain (AID 161);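 note: 0% = growth of cultures given vehicle only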; details: S. cerevisiae sgs1 mgt1 strain, active compounds read high; at 50.0 µM unless noted
How it was run: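 Inhibition of yeast growth, normalised to vehicle-treated controls, is reported for a strain bearing genetic alterations in DNA damage repair.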

[4] = NCI Yeast Anticancer Drug Screen. Data for the cln2 rad14 strain (AID 165);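 note: 0% = growth equal to vehicle treated cultures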; details: S. cerevisiae cln2 rad14 strain, active compounds read high; at 50.0 µM unless noted
How it was run: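 The screen exposed genetically defined yeast (cln2 rad14) to test compounds and scored growth inhibition relative to vehicle-treated controls.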

[5] = NCI Yeast Anticancer Drug Screen. Data for the bub3 strain (AID 167); details: S. cerevisiae bub3 mutant strain, active compounds read high; at 50.0 µM unless noted
How it was run: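 Steps: expose the mutant yeast strain to compound; grow alongside vehicle-treated cultures; measure growth; express inhibition against the vehicle cultures.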

[6] = NCI Yeast Anticancer Drug Screen. Data for the mlh1 rad18 strain (AID 175); details: S. cerevisiae mlh1 rad18 strain growth inhibition, active compounds read high; at 50.0 µM unless noted
How it was run: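 Compound-treated yeast growth, normalised to vehicle controls. Strain bears defined DNA repair mutations.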

Measured: growth inhibition

COc1ccc(C2=N/C(=C\c3ccccc3)C(=O)O2)cc1
inactive: [1] -4.05% | [2] 8.6% | [3] 28.4% | [4] -22.4% | [5] -4% | [6] -0.9%

OC(COc1cccc(C(F)(F)F)c1)CN1CCN(c2ccc(F)cc2)CC1 (stereo not given)
active: [1] 86.8% | [2] 88% | [3] 96.3% | [4] 88.5% | [5] 86.4% | [6] 92.2%

Cc1ccc(/C=C(/c2ccccc2)C(CC(=O)O)C(=O)O)cc1 (stereo not given)
inactive: [1] -4.75% | [2] -11.3% | [3] -6.85% | [4] -44.7% | [5] -6.35% | [6] -14.5%

NNC(=O)CCn1[nH]c(=O)c(Cl)c(Cl)c1=O
inactive: [1] 13.9% | [2] 11.8% | [3] 19.9% | [4] 12.9% | [5] 16.9% | [6] 11.4%

CS(C)=C(C(=O)c1ccccc1)/C(=C/C(=O)c1ccccc1)c1ccccc1
active: [6] 79%
inactive: [1] 21.5% | [2] 26.2% | [3] 65% | [4] 36% | [5] 43.6%

CCCCC(/C=C(\C(C)=O)C(=O)OCC)CC (stereo not given)
inactive: [1] -5.95% | [2] -39.1% | [3] -28.1% | [4] -10.5% | [5] -37% | [6] -40.6%

Cc1ccc(S(=O)(=O)c2ccccc2)cc1
inactive: [1] -18.4% and 23.4% | [2] -15.6% and -0.95% | [3] -22.5% and 23% | [4] 2.4% and 1.35% | [5] -5.35% and 3.1% | [6] -43.6% and 16.6%

CCCCCCCCSC(=N)N
inactive: [1] 23.9% | [2] -14.1% | [3] 1.95% | [4] 18.1% | [5] 36.1% | [6] 10.7%

CCN(CC)C(=O)c1c(Cl)cc(N(CC)CC)oc1=O
inactive: [1] -21.7% | [2] -11.8% | [3] -42% | [4] -23.5% | [5] -41.1% | [6] -54.5%

CC(NC(C#N)CC12CC3CC(CC(C3)C1)C2)c1ccccc1 (stereo not given)
inactive: [1] -11.8% | [2] -11.4% | [3] -11.6% | [4] 12.2% | [5] 6.75% | [6] -30.6%

C=C1CC[C@@H](C)[C@](C)(CCc2ccoc2)C/C=C\C=C/1C(=O)O
inactive: [1] 23.7% | [2] 30.8% | [3] 18.6% | [4] 48.1% | [5] 25.6% | [6] 61.6%

COC(=O)/C(C#N)=N/O
inactive: [1] 16.6% | [2] -39.1% | [3] -22.8% | [4] 8.4% | [5] -7.7% | [6] -21.6%

O=c1ccc(-c2ccc(-n3ccnc3)cc2)nn1CCO
inactive: [1] -39.4% | [2] -49.5% | [3] -24.7% | [4] -2.7% | [5] -38% | [6] -10.8%

O=C(CCCn1ccnc1[N+](=O)[O-])NCCn1cnc([N+](=O)[O-])n1
inactive: [1] 7% | [2] 17.2% | [3] -6.05% | [4] -6.2% | [5] -4.8% | [6] -16.1%

CC(=O)Oc1ccc(CCC(=O)O)cc1
inactive: [1] 18.8% | [2] 12.6% | [3] 6.9% | [4] 57.9% | [5] 11.4% | [6] 20.9%

[N-]=[N+]=Nc1c(C=O)c(=O)n2c3c(cccc13)CCC2
inactive: [1] 17.2% | [2] 32% | [3] 29.2% | [4] 31.2% | [5] 27.7% | [6] 61%

CC(O)C(=O)N(CCO)c1ccccc1 (stereo not given)
inactive: [1] 13.4% | [2] 1.2% | [3] -5.5% | [4] 3.25% | [5] 2.2% | [6] -21.4%

CC(=O)NCC(=O)c1ccc([N+](=O)[O-])cc1
inactive: [1] 16.6% and -14.7% | [2] -16.3% and -24.1% | [3] 13% and -0.95% | [4] -0.2% and 6.65% | [5] -6.95% and -17.6% | [6] 29.8% and -1.7%

CCN(CC)CC(C)O (stereo not given)
inactive: [1] 39.7% | [2] 13.2% | [3] 21% | [4] -26.9% | [5] -9.45% | [6] 30.6%

OCC1COCO1 (stereo not given)
inactive: [1] 0.35% | [2] -4.1% | [3] -8.75% | [4] -1.65% | [5] -6.5% | [6] 9.2%

CC(=O)N1C=CC(=Cc2ccccc2)C=C1
inactive: [1] -0.15% | [2] 5.55% | [3] -30.6% | [4] -1.25% | [5] 12.8% | [6] 3.95%

c1ccc(NN=Nc2ncnc3nc[nH]c23)cc1
inactive: [1] 3.35% | [2] 5.9% | [3] -2.2% | [4] -11.8% | [5] 7.7% | [6] 2.7%

CC(=O)OCC(C)O (stereo not given)
inactive: [1] 28% | [2] -9.7% | [3] 14.3% | [4] -0.3% | [5] 1.2% | [6] 2%

CCSc1nnc(SCC)c2c1ncn2CC
inactive: [1] 19.9% | [2] 5.8% | [3] 26.4% | [4] -39.8% | [5] 7.5% | [6] 9.05%

CC(=O)OC(C#N)c1ccco1 (stereo not given)
inactive: [1] -11.4% | [2] -49.1% | [3] -25.2% | [4] 5.8% | [5] -38.2% | [6] -7.85%

CCN(CC(COc1ccc2c(c1)[n+]([O-])nc(N)[n+]2[O-])OC(C)=O)C(C)=O (stereo not given)
inactive: [1] 42.9% | [2] 38.3% | [3] 41.5% | [4] 40.1% | [5] 25.4% | [6] 41.3%

C#CCC(C(=O)OC)N(CC)CC (stereo not given)
inactive: [1] 25.6% | [2] -21.9% | [3] 41.4% | [4] 0.55% | [5] 46.1% | [6] 33.7%

CC(=O)Oc1cc(C)c(OC(C)=O)c2ccccc12
inactive: [1] -6.6% | [2] 17.7% | [3] 4.45% | [4] -1.3% | [5] 10.3% | [6] 4.1%

Nc1nc2cc3nc(N)c(N)nc3cc2nc1N
inactive: [1] -6.4% | [2] 14.7% | [3] 13.1% | [4] 34.9% | [5] 13.2% | [6] 15.1%

CCCCCCCC[n+]1ccc(C#N)cc1
inactive: [1] 11.7% | [2] 4% | [3] 14.3% | [4] 15.9% | [5] 5.65% | [6] 19%

O=C(CCl)NNC1=Nc2ccc(Cl)cc2SC1
inactive: [1] -2.2% | [2] -3.65% | [3] 8.55% | [4] 0.6% | [5] 5.8% | [6] 11.2%

O=P1(O)c2ccccc2Nc2cc(C(F)(F)F)ccc21
inactive: [1] 24.1% | [2] -8.25% | [3] -9.8% | [4] 8.7% | [5] -9.85% | [6] -49.4%

CCCCn1cnc2c(SC)ncnc21
inactive: [1] -8.1% | [2] -23.9% | [3] -18.4% | [4] -0.35% | [5] -32.8% | [6] -3.65%

COc1ccc2oc(-c3cc4cc(OC)ccc4o3)cc2c1
inactive: [1] -10.7% | [2] -5.7% | [3] -12.8% | [4] -17.9% | [5] -61.2% | [6] -0.55%

O=C(O)COc1ccc(NC(=O)COc2ccc(Cl)c(Cl)c2)cc1
inactive: [1] 8.8% | [2] -10% | [3] -28.9% | [4] -30.1% | [5] 2.75% | [6] 15.1%

CCCCCCCCCCCCCCCCCCOc1ccccn1
inactive: [1] -9.8% | [2] -32.1% | [3] -9.75% | [4] 2.55% | [5] -17.9% | [6] 3.25%

CCCCC1(N=[N+]=[N-])C(=O)C2C=CC=C3c4ccccc4N(C1=O)C32 (stereo not given)
inactive: [1] -1.15% | [2] -11.2% | [3] -5.8% | [4] -43.2% | [5] 34.7% | [6] 2.85%

CSc1cccc(NC(=S)NC(=O)c2ccccc2)c1
inactive: [1] -0.25% | [2] -8.15% | [3] -0.65% | [4] -2.4% | [5] 2.55% | [6] -17.4%

N#CCN(CC#N)C1CC=CCC1N(CC#N)CC#N (stereo not given)
inactive: [1] -26.2% | [2] 1% | [3] -30.2% | [4] -20.8% | [5] -21% | [6] -38.1%

CN(C)/C(N)=N\c1nc(O)cc(=O)[nH]1
inactive: [1] 6.7% | [2] -19.6% | [3] -0.05% | [4] -0.6% | [5] 10.7% | [6] 10.1%
